Entries with a potency or affinity are not part of this list. A number with no mark means an inactive call. Calls of active or inactive are those of the source. No rule for the calls is given here.
Assay: cytotoxicity in HeLa cells, dose response, cytotoxicity control, cell-based, 24 h, dry powder (AID 651774)
Details: HeLa viability, CellTiter-Glo ATP luminescence; series mostly up to 35 µM; activity change, negative = cytotoxicity: at the top concentration

Compared with `CC(C)c1ccc(CNc2nnnn2C)cc1`, `CC(C)c1ccc(CNc2nn[nH]n2)cc1` is lower in “activity change, negative = cytotoxicity” value: -2.45% for the first, -3.7% for the second.

First: Cn1nnnc1NCc1ccccc1
Second: CCn1nnnc1NCc1ccccc1
The “activity change, negative = cytotoxicity” value of the first is higher: 11.8% for the first, 0.61% for the second.

Going from `CCC(C)NC(=O)Cc1ccc(-c2ccccc2)cc1` (stereo not drawn) to `CC(C)NC(=O)Cc1ccc(-c2ccccc2)cc1`, the “activity change, negative = cytotoxicity” value rises from -13.7% to -0.68%.

Compared with `O=C(Cc1ccc(-c2ccccc2)cc1)N1CCOCC1`, `O=C(Cc1ccc(-c2ccccc2)cc1)N1CCCC1` is higher in “activity change, negative = cytotoxicity” value: 6.81% for the first, 10.1% for the second.

First: O=C(Cc1ccccc1OC(F)(F)F)NC1CCCC1
Second: O=C(Cc1cccc(OC(F)(F)F)c1)NC1CCCC1
The “activity change, negative = cytotoxicity” value of the first is lower: -4.41% for the first, -1.72% for the second.

Compared with `c1ccc(CNc2nn[nH]n2)cc1`, `Cn1nnc(NCc2ccccc2)n1` is higher in “activity change, negative = cytotoxicity” value: -14.7% for the first, -9.85% for the second.

Going from `Cc1ccccc1CC(=O)NC1CCCC1` to `O=C(Cc1cccc(Cl)c1)NC1CCCC1`, the “activity change, negative = cytotoxicity” value falls from 0.361% to -1.26%.

First: CC(C)n1nnnc1NCc1ccc(N2CCCC2)cc1
Second: CCN(Cc1ccc(N2CCCC2)cc1)c1nnnn1CC
The “activity change, negative = cytotoxicity” value of the first is lower: -3.65% for the first, -1.69% for the second.

First: COc1cccc(CC(=O)NC2CCCC2)c1
Second: COc1ccc(CC(=O)NC2CCCC2)cc1
The “activity change, negative = cytotoxicity” value of the first is lower: -2.49% for the first, -1.46% for the second.

Compared with `O=C(Cc1ccc(-c2ccncc2)cc1)NC1CCCC1`, `O=C(Cc1ccc(-c2cccnc2)cc1)NC1CCCC1` is lower in “activity change, negative = cytotoxicity” value: -0.196% for the first, -4.99% for the second.

First: O=C(Cc1ccc(-c2ccccc2)cc1)NCC1CCCC1
Second: CCNC(=O)Cc1ccc(-c2ccccc2)cc1
The “activity change, negative = cytotoxicity” value of the first is higher: 9.56% for the first, -6.05% for the second.

Going from `O=C(Cc1ccc(-c2ccccc2)cc1)NCc1ccccc1` to `O=C(Cc1ccc(-c2ccccc2)cc1)Nc1ccccc1`, the “activity change, negative = cytotoxicity” value rises from -5.28% to -4.47%.

Compared with `CCn1nnnc1NCc1ccc(C(F)(F)F)cc1`, `N#Cc1ccc(CC(=O)NC2CCCC2)cc1` is higher in “activity change, negative = cytotoxicity” value: -7.68% for the first, 12.5% for the second.

With `CC(C)(C)OC(=O)N1CCC(NC(=O)Cc2ccc(-c3ccccc3)cc2)CC1` the “activity change, negative = cytotoxicity” value was 2.47%.

For `O=C(Cc1ccc(-c2ccccc2)cc1)NC1CCCC1`, the outcome was “inactive”.

Reference: PubChem BioAssay AID651774 (Broad Institute, 2012)
